As a reminder, the inhibition is the change of the read-out against control, counted positive when it falls. Usually viability stands for a per cent measure of how many cells are alive, often set against a control.

Test [1] in a line: compounds altering circadian rhythm period length – cell-based, LOPAC library, luminescence reporter (AID 2774).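 Note: values are relative to mean of DMSO wells on each plate.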 The conditions noted are these: circadian reporter cells, at 7 µM, actives lie on both sides.
Test [2] relates to Hepatitis C virus NS3 helicase. As to the kind of experiment: blockers of NS3h binding to ssDNA – biochemical, fluorescence polarization, LOPAC1280 library, primary screen (AID 687035; in the data active = inhibition above about 37%). The conditions noted are these: Purified HCV NS3 helicase, Cy5-dT15 ssDNA binding fluorescence polarization; stronger effect = higher value; concentration not given here. Background: Polarisation of emitted light reports the rotation of a fluorescent probe.

Test [3] is described as follows: compounds altering Cy5-DNA-NS3h complex signal – biochemical, LOPAC1280, artefact control for HCV NS3 helicase inhibitor project (AID 687037). The conditions noted are these: Cy5-DNA-NS3h complex fluorescence interference counterscreen. (In general: A counterscreen serves to expose hits that act by an unwanted route or on another target.)
Test [4] in a line: viability loss with induced miR-34 in A549 – imaging, A549 dox-inducible miR-34, nuclei and caspase counts, primary screen (AID 1347080;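 active = compounds whose cell count with miR-34 switched on is under 0.7 times the count with it off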). The conditions noted are these: A549 miR-34 inducible, Hoechst nuclei count, 48 h.
Test [5] can be described thus: galactose survival enhancers in mitochondrial complex I cybrids – cell-based, galactose medium, ATP luminescence, primary screen (AID 1645843;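 active = z-score of at least 1.8 in each of two replicates, scored against plate mean and spread of sample wells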;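 note: positive z means more ATP and so rescue of galactose-driven cybrid death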). The conditions noted are these: complex I mutant cybrid cells, 72 h, stronger effect = higher value.
Test [6] is described as follows: compounds altering viability of human ES cells (AID 493140).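 Note: cells exposed to compounds for four days before counting.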 The conditions noted are these: human embryonic stem cell survival screen; stronger effect = higher value.
The nature of test [7]: P. berghei load reduction in hepatocytes – cell-based, HepG2, luciferase luminescence, HepG2 viability, primary screen (AID 624349; in the data active = parasite load remaining mostly below about 12%, no sharp cut-off; inactive = mostly above about 10%;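 note: 100% = mean of DMSO negative control wells on the same plate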). The note with it: P. berghei liver stage in HepG2, luciferase luminescence, concentration not given here; parasite load remaining: stronger effect = lower value; viability: measured here: HepG2 viability without parasites.
Where [8] appears, read: stronger effect = lower value, cell number ratio, induced over uninduced.
Where [9] appears, read: measured here: relative caspase fold change +Dox/-Dox.
The mark [10] stands for this setting: measured here: total cells with miR-34 induction, stronger effect = lower value.
The mark [11] stands for this setting: measured here: total cells without miR-34 induction.

SMILES strings stand for the structures. Values joined by “and” are separate entries in the source; they are usually repeats but may differ in a detail not shown here. Equal values may be shown once. Active and inactive are the calls of the source. Unless noted, the rule behind the calls is not given here.

For the compound `N=S(=O)(O)Cc1noc2ccccc12`, the period change in test [1] was 0.1 h (inactive). The inhibition in test [2] was 1% (inactive). Besides, in test [3], the fluorescence ratio (interference) was 1 (inactive). Further, the figures for the fold change in test [4] (setting [8]) and in test [4] (setting [9]) were 0.955 (inactive) and 2.62, respectively. Also, the cell count was 9240 in test [4] (setting [10]) and 9680 in test [4] (setting [11]). Also, the z-score in test [5] was 0.5 (inactive).
On to `C[N+](C)(C)CCOP(=O)(O)OP(=O)([O-])OC[C@H]1O[C@@H](n2ccc(N)nc2=O)C(O)[C@H]1O` (stereo partly drawn), for which, in test [2], the inhibition is -3% (inactive). In addition, the fluorescence ratio (interference) in test [3] is 1 (inactive). Moreover, the fold change in test [4] (setting [8]) is 1.01 (inactive); in test [4] (setting [9]), 1.19. In addition, the cell count in test [4] (setting [10]) came to 10900; in test [4] (setting [11]), 10800. Besides, in test [5], the z-score was 0.115 (inactive).
In the case of `NCCC(=O)NCCc1cnc[nH]1`, the period change in test [1] is 0.085 h (inactive). Further, in test [6], the survival is 7.75 (inactive). The parasite load remaining in test [7] was 133% (inactive) and 73.6% (inactive). Further, the viability in test [7] is 94% and 70.5%. Moreover, the fold change in test [4] (setting [8]) was 0.903 (inactive); in test [4] (setting [9]), 1.35. In addition, the cell count in test [4] (setting [10]) turned out to be 9030; in test [4] (setting [11]), 10000.

These data come from PubChem BioAssay.
